p53ts 39C kill: kills p53ts cells at the nonpermissive temperature. H1299-p53A138V viability at 39C, ATP luminescence, 24 h. Potency, µM (series often up to 46.1 µM), for the others: at the top dose activity change, negative = cell killing, hits mostly cytotoxic. 1.5% of 130,000 active; further: potency means the concentration at half of the fitted maximal effect; on the % scale 0 is the no-effect control and ±100 the full control effect; nearly all actives have a fitted effect of over 55% in size
GFP derepression: derepresses silenced GFP locus in mouse C127i cells. mouse C127i GFP locus derepression, cytometry, 30 h. Potency, µM (series often up to 46.1 µM), without a hit: at the top dose GFP derepression (activation). 0.09% of 68,000 active; further: % of control where 0% means no effect
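Read-out is the number of GFP-positive cells, scored as fluorescent objects 20 to 120 um wide, reflecting derepression of a silenced CMV-GFP reporter in murine C127i cells after 30 h compound exposure at 37 C.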
Imprint erasure: induces erasure of genomic imprints in mouse ES cells; 0.02% of 110,000 active; AID 1948; mouse ES Peg3-LacZ reporter, beta-gal luminescence, 40 h; Potency, µM (highest dose often 60.7 µM), for inactives: at the top dose activity change, positive = activation, hits mostly activators; further: potency means the concentration at half of the fitted maximal effect
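Each well holds 300 Peg3LacZ-Neo (maternal) female ES cells incubated 40 h at 37C, 5% CO2. LacZ is measured by BetaGlo luminescence, with AC50 and maximum efficacy derived from dose-response curves.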
HBB splice mod: alters splicing of the hemoglobin beta chain. HBB splicing reporter cell assay, activation; EGFP reporter with mutant IVS2-654 intron; response scale: normalised to 500 nM splice-correcting PNA. 0.06% of 65,000 active. AID 925. Potency, µM (highest dose often 46.1 µM), for inactives: at the top dose activation, hits mostly activators; further: potency means the concentration at half of the fitted maximal effect; 0% is about no effect
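HeLa cells stably expressing EGFP interrupted by mutant beta-globin intron 2 (IVS2-654), 500/well in 2% FCS. Treated with compound for 2 days at 37C. Splicing correction scored as total well GFP intensity (488 nm excitation, 500-520 nm emission); 500 nM antisense PNA served as control.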
p53ts 32C kill: cytotoxicity in p53ts cells at permissive temperature; Potency, µM (doses to about 46.1 µM), inactives show top-dose activity change, negative = cytotoxicity, most hits filed as cytotoxic; 0.93% of 130,000 active; H1299-p53A138V at 32C, ATP luminescence viability, 24 h;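 further: potency means the concentration at half of the fitted maximal effect; 0% = DMSO and -100% = full killing by reference compound; nearly all actives have a fitted effect of over 55% in size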
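ATP-content luminescence (ATPlite) read-out after 24 h compound exposure at 32C in H1299-p53A138V cells (600/well). Tested up to 46 uM. Normalized to DMSO (0%) and 100 uM tamoxifen (100% killing); Hill-fit AC50.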
Ub-GFP proteasome: proteasome inhibitors stabilizing ubiquitin-GFP reporter. Potency, µM (doses to about 45.9 µM), for inactives: top-dose activation (GFP accumulation), hits mostly activators. Ubiquitin-GFP reporter cells, proteasome inhibition, GFP fluorescence; response scale: untreated = 0%, 10 µM MG-132 = 100%. 67,000 tested, under 10 active; active means well fitted activation curve with a large enough effect, not every such curve was filed as active; inconclusive means small, poorly fitted or top-dose-only effect, or another doubt; inactive means no such curve, though single readings can be large or run the other way; further: potency means the concentration at half of the fitted maximal effect
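GFP accumulation read-out: laser plate cytometry counting ubiquitin(G76V)-GFP-expressing U2OS cells after 4 hr compound exposure at 37 °C. Titrations spanned 46 uM to 2.9 nM; 0% = basal, 100% = 10 uM MG-132; concentration-response curves fitted.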
* = called active by the depositor; [ ] = another dose, or the depositor's remark. Most compounds without a hit are left out; they make up all but 1.6% or so of the library. Unless noted, the call rests on the fitted dose curve; in most records, active means well fitted curve in the direction sought with a large enough effect; inconclusive means small, poorly fitted or top-dose-only effect, or another doubt; inactive means no such curve, though single readings can be large; an effect the other way counts as inactive or inconclusive.

Results for CCc1ccccc1N1CC(c2nc3ccccc3n2CCOc2ccc(Cl)c(C)c2)CC1=O (stereo unspecified) ?
p53ts 39C kill: 32µM*; Imprint erasure: -10%[10.9 µM]; p53ts 32C kill: inconclusive

What do the screens show for `Cc1ccc2nc3ccc(N4CCN(C)CC4)nn3c(=O)c2c1`?
p53ts 39C kill: inconclusive; GFP derepression: 6%; Imprint erasure: -15%; HBB splice mod: 0%; p53ts 32C kill: 4µM*; Ub-GFP proteasome: 9%

How did CCC(=O)N1CCc2cc(Br)cc(S(=O)(=O)N3CCC(C(=O)Nc4ccccc4CC)CC3)c21 do in these assays?
p53ts 39C kill: -6%; Imprint erasure: 8%[10.9 µM]; p53ts 32C kill: 4%

Results for Cc1ccc2onc(CNC(=O)N3CCN(c4cc(Cl)ccc4C)CC3)c2c1 ?
p53ts 39C kill: -26%; Imprint erasure: -15%[10.9 µM]; p53ts 32C kill: -8%

What do the screens show for `O=C(NCc1ccccc1)c1ccc2c(c1)N(Cc1cccc(Cl)c1)C(=O)c1ccccc1S2(=O)=O`?
p53ts 39C kill: 15%; Imprint erasure: -11%[10.9 µM]; p53ts 32C kill: -6%

Results for CSCc1nnc(NC(=O)c2ccc(S(=O)(=O)N(CC(C)C)CC(C)C)cc2)o1 ?
p53ts 39C kill: 13µM*; GFP derepression: 11%; Imprint erasure: -24%; HBB splice mod: -1%; p53ts 32C kill: -4%; Ub-GFP proteasome: -8%

What do the screens show for `C[C@@H]1C=CCC(=O)OC[C@H](C)C(=O)OC[C@H]2O[C@H]1C=C[C@@H]2O`?
p53ts 39C kill: 7%[9.22 µM]; HBB splice mod: 2%[9.22 µM]; p53ts 32C kill: 7%[9.22 µM]

What do the screens show for `N#C/C(=C/c1ccc(N2CCOCC2)o1)c1nc2ccccc2[nH]1`?
p53ts 39C kill: inconclusive; p53ts 32C kill: 16µM*

How did Cc1nc(-c2cccc(NC(=O)Nc3ccc([N+](=O)[O-])cc3)c2)no1 do in these assays?
p53ts 39C kill: inconclusive; Imprint erasure: -13%[10.9 µM]; p53ts 32C kill: -5%

Results for CC(=O)N1CCC2(CCCN(c3ccncc3)C2)CC1 ?
p53ts 39C kill: 1%; GFP derepression: 2%[9.22 µM]; HBB splice mod: 3%; p53ts 32C kill: -1%; Ub-GFP proteasome: 0%

How did OCc1cc([C@@H](O)CNCCCCCCOCCCCc2ccccc2)ccc1O do in these assays?
p53ts 39C kill: 13µM*; GFP derepression: -1%; Imprint erasure: -16%; HBB splice mod: 0%; p53ts 32C kill: -2%; Ub-GFP proteasome: 2%

Results for CC(=O)Oc1c(S(=O)(=O)c2ccc(C)cc2)c(C)nn1C(C)(C)C ?
p53ts 39C kill: 5%; GFP derepression: 2%; Imprint erasure: -14%; HBB splice mod: -1%; p53ts 32C kill: -5%; Ub-GFP proteasome: 3%

Results for COC1=CC(=O)C=C(OC)C1=O ?
p53ts 39C kill: 16µM*; Imprint erasure: -39%; p53ts 32C kill: inconclusive

How did COc1ccc(-n2nc3c(N4CCC(C(=O)NCc5cccc(F)c5)CC4)nnc(C)c3c2C)cc1 do in these assays?
p53ts 39C kill: 5µM*; Imprint erasure: 7%[10.9 µM]; p53ts 32C kill: inconclusive

What do the screens show for `O=C(Nc1sc2c(c1C(=O)O)CCCCC2)c1ccco1`?
p53ts 39C kill: 13µM*; GFP derepression: 14%; Imprint erasure: -94%; HBB splice mod: 4%; p53ts 32C kill: 13µM*; Ub-GFP proteasome: -3%

How did COc1ccccc1Nc1nn2c(=O)c3ccc(C(=O)NCCc4ccccc4)cc3nc2s1 do in these assays?
p53ts 39C kill: 3.2µM*; Imprint erasure: -34%[10.9 µM]; p53ts 32C kill: 3.2µM*

Results for O=C(O)CCn1ccc2cc(S(=O)(=O)N3CCCCC3)ccc21 ?
p53ts 39C kill: 0%; Imprint erasure: -5%[10.9 µM]; p53ts 32C kill: -9%

How did COc1ccc(-n2c(=O)c3ccc(C(=O)NCc4ccc(C)cc4)cc3n(CC(=O)Nc3ccc(C)cc3)c2=O)cc1 do in these assays?
p53ts 39C kill: 5µM*; Imprint erasure: -15%[10.9 µM]; p53ts 32C kill: inconclusive

Results for CC(=O)c1cccc(NC(=O)c2cnn3ccccc23)c1 ?
p53ts 39C kill: inconclusive; Imprint erasure: -80%; HBB splice mod: 0%; p53ts 32C kill: inconclusive; Ub-GFP proteasome: -1%

What do the screens show for `O=C(c1cc(-c2cccc(O)c2)on1)N1CCOCC1`?
p53ts 39C kill: inconclusive; GFP derepression: 17%; Imprint erasure: -77%; HBB splice mod: 0%; p53ts 32C kill: 10µM*; Ub-GFP proteasome: 1%

Results for CCCC(=O)Nc1nc2ccc(OCC)cc2s1 ?
p53ts 39C kill: -15%; Imprint erasure: -30%; HBB splice mod: 0%; p53ts 32C kill: -24%; Ub-GFP proteasome: 4%

What do the screens show for `Cc1ccc(Cl)cc1N1CCN(C(=O)c2cnn(-c3ccc(Cl)cc3)c2C2CCNCC2)CC1`?
p53ts 39C kill: 0%; Imprint erasure: -3%[10.9 µM]; p53ts 32C kill: -12%

How did COc1cccc(Nc2nc3c(S(=O)(=O)c4cc(C)ccc4C)nnn3c3ccsc23)c1 do in these assays?
p53ts 39C kill: inconclusive; Imprint erasure: 3%[10.9 µM]; p53ts 32C kill: 0%

What do the screens show for `O=C(COc1ccc(Cl)cc1Cl)Nc1ccc(Cl)cn1`?
p53ts 39C kill: 5µM*; GFP derepression: 2%; Imprint erasure: -62%; HBB splice mod: -2%; p53ts 32C kill: 5µM*; Ub-GFP proteasome: -6%

How did CCOC(=O)c1ccc(NC(=O)c2noc3c2CCCC3)cc1 do in these assays?
p53ts 39C kill: -20%; Imprint erasure: -27%[10.9 µM]; p53ts 32C kill: -6%

What do the screens show for `Clc1ccccc1Cc1cn2cc(-c3ccccc3)nc2s1`?
p53ts 39C kill: 3.2µM*; Imprint erasure: -19%[10.9 µM]; p53ts 32C kill: inconclusive

Results for Cc1ccc(S(=O)(=O)c2nc(S(=O)(=O)c3ccc(C)cc3)c(NCCCOC(C)C)s2)cc1 ?
p53ts 39C kill: -17%; Imprint erasure: -13%[10.9 µM]; p53ts 32C kill: 5%

Results for Cc1ccc(OC(C)C(=O)NCC2(N3CCOCC3)CCCCC2)cc1C (stereo unspecified) ?
p53ts 39C kill: -14%; Imprint erasure: -11%[10.9 µM]; p53ts 32C kill: -3%

How did O=C(Nc1ccc(S(=O)(=O)Nc2ccccc2)cc1)C1COc2ccccc2O1 (stereo unspecified) do in these assays?
p53ts 39C kill: 22µM*; p53ts 32C kill: inconclusive

Results for Cc1nc(N2CCCC2)ncc1C(=O)NCc1ccccc1Cl ?
p53ts 39C kill: -6%; Imprint erasure: 6%[10.9 µM]; p53ts 32C kill: 2%

Screens deposited in PubChem BioAssay by National Center for Advancing Translational Sciences (NCATS).
